Screening data (PubChem)
NPSR antagonist – neuropeptide S receptor (human) antagonism, cAMP. CHO-NPSR cells, cAMP TR-FRET, antagonist mode. 220,000 tested, 1% active. Potency, µM (highest dose often 38.3 µM), for inactives: at the top dose activity change, negative = inhibition, most hits filed as inhibitors. Q6W5P4; further: nearly all actives have a fitted effect of over 50% in size
RORgamma inh – inhibitors of mouse ROR gamma transcriptional activity. P51450. Drosophila S2 Gal4-RORgamma UAS-luciferase reporter, 20 h. Potency, µM (highest dose often 53.6 µM), inactives show top-dose activity change, negative = inhibition, hits mostly inhibitors. 310,000 tested, 5.4% active; further: nearly all actives have a fitted effect of over 60% in size
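Using a luciferase readout, inhibitors were identified by reduced reporter activity in Drosophila cells coexpressing a copper-inducible Gal4–ROR gamma fusion and UAS-driven Photinus luciferase, incubated 20 hr after 700 uM copper sulfate.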
B2AR arrestin – recruits beta-arrestin to the human beta2-adrenergic receptor. P07550. beta-arrestin recruitment to beta2AR, cell-based reporter. Potency, µM (series often up to 46.1 µM), inactives show top-dose activation, most hits filed as activators. 330,000 tested, 0.02% active;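 further: 0% = DMSO controls and full agonism = EC100 isoproterenol or metaproterenol; nearly all actives have a fitted effect of over 65% in size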
Target sequence (P07550 whole entry, looked up): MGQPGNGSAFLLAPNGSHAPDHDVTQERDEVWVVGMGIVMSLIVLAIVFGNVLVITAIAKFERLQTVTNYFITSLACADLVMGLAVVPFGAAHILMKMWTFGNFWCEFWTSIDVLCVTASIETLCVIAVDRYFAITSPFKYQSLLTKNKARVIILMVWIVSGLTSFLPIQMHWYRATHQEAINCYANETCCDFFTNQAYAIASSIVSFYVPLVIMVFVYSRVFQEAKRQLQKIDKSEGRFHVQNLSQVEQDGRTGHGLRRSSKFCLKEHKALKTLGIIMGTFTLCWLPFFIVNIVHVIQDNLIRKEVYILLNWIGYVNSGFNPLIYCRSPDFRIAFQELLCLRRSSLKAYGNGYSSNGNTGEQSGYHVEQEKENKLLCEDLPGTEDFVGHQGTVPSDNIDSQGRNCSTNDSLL
Gal4-VP16 FLuc – counter-screen for ROR gamma inhibitors: Gal4-VP16 reporter; Drosophila S2 Gal4-VP16 UAS-luciferase, luminescence, 20 h; Potency, µM (doses to about 53.6 µM), for inactives: top-dose activity, negative = inhibition, usual class: inhibitors; 310,000 tested, 3.5% active; AID 2546;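 further: Gal4-VP16 expression switched on by copper sulfate through the metallothionein promoter; nearly all actives have a fitted effect of over 50% in size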
The depositor's hits bear a star; ? = inconclusive; . = no result given; ! = not confirmed by another sample; [ ] = dose if it differs, or a comment. An excerpt weighted towards active compounds, which were near 5.7% of everything screened. The call rests on the fitted dose curve; in most records, active means well fitted curve in the direction sought with a large enough effect; inconclusive means small, poorly fitted or top-dose-only effect, or another doubt; inactive means no such curve, though single readings can be large; an effect the other way counts as inactive or inconclusive. Unless noted, on the % scale 0 is the no-effect control and ±100 the full control effect; potency means the concentration at half of the fitted maximal effect.

SMILES	NPSR antagonist	RORgamma inh	B2AR arrestin	Gal4-VP16 FLuc
COC(=O)[C@@]1(Cc2ccccc2)[C@H]2c3cc(C(=O)N4CCCC4)n(Cc4ccc(O)c(OC)c4)c3C[C@H]2CN1C(=O)c1ccccc1	.	17%	.	-7%
Cc1ccsc1C(=O)Nc1nccs1	.	11µM*	-1%	?
O=C(CN1C(=O)/C(=C2\SC(=S)N(C3CCS(=O)(=O)C3)C2=O)c2ccccc21)Nc1ccccc1 (stereo not given)	35%	0.89µM*	0%	-21%
O=C1CC(N2CCCCCC2)C(=O)N1c1ccc2c(c1)OCO2 (stereo not given)	-3%[46.1 µM]	10µM*	0%	?
O=C(c1ccc2c(=O)n(Cc3ccc(Cl)cc3)c(=S)[nH]c2c1)N1CCCC1	.	5µM*	-1%	?
C[C@@H](NC(=O)c1nc[nH]c1C(=O)N1CCN(c2ccccc2)CC1)c1ccccc1	.	.	0%	.
O=C1C(=O)N(CC2CCCO2)C(c2ccccc2[N+](=O)[O-])/C1=C(/O)c1ccccc1 (stereo not given)	3%	?	0%	22%
CCCN(Cc1ccccc1)C(=S)Nc1cccc(C)c1C	-15%	?	0%	-5%
CCOC(=O)C1=C(O)C(=O)N(Cc2cccnc2)C1c1ccc(OC)cc1 (stereo not given)	-8%	19%	0%	4%
CC(C)c1ccccc1OCCNC(=S)NC(=O)c1cccnc1	-40%	3.5µM*	0%	?
CCC1(c2ccccc2)NC(=S)N(c2cccc(C)c2C)N1 (stereo not given)	13%	1.3µM*	-2%	7.9µM*
O=S(=O)(c1ccccc1)N1CCC[C@@]2(CCN(c3ccncc3)C2)C1	.	-15%	.	-7%
Cc1cccc(CNc2cc(-c3cccnc3)ncn2)c1	.	39%	.	-1%
CC(C)CN1C(=O)c2ccc(C(=O)Nc3c[nH]c(=O)[nH]c3=O)cc2C1=O	14%	6%	0%	-9%[10 µM]
Cc1nc2ccccc2c(=O)n1/N=C/c1ccc(O)cc1O	-3%	-30%	0%	-3%
Cc1cccc(NC(=O)c2ccc([N+](=O)[O-])o2)c1C	0%	-21%	0%	-7%[10 µM]
CC1=CC2=NC(=O)/C(=C\c3cccn3CCOc3ccccc3C)C(=N)N2O1	10µM*	-7%	4%	-16%
O=C1c2cccc3c([N+](=O)[O-])ccc(c23)C(=O)N1CCc1ccccn1	-22%	-9%	1%	-1%
CN(NC(=S)Nc1ccc(OC(F)F)cc1)C(=S)Nc1ccc(OC(F)F)cc1	15%	-29%	0%	13µM*
C/C(CC(=O)Nc1ccc(Cl)c(Cl)c1)=N\NC(N)=S	-2%[46.1 µM]	5.6µM*	5%	11µM*
C/C(=N\NC(=O)c1ccccc1)c1cc2cc([N+](=O)[O-])ccc2oc1=O	4%[46.1 µM]	7.9µM*	0%	5µM*
Cc1nc(Oc2ccccc2)c2ccccc2n1	-4%	-27%	0%	1%
CCCCC(=O)NC(=S)Nc1ccc(S(=O)(=O)N2CCCC2)cc1	-28%	13µM*	-1%	-20%
N#C/C(=C(/O)c1ccc(Cl)c([N+](=O)[O-])c1)c1nc2ccccc2[nH]1	27%	13µM*	1%	?
CO[C@@H]1COC(=O)[C@H](COCc2ccccc2)NC(=O)C/C=C\[C@@H](C)[C@H](OC)COC(=O)[C@@H](C)NC(=O)C/C=C\[C@H]1C	.	27%[10 µM]	.	-4%[10 µM]
SMILES	NPSR antagonist	RORgamma inh	B2AR arrestin	Gal4-VP16 FLuc
CC1(C)NC(=O)N(c2ccc([N+](=O)[O-])c(C(F)(F)F)c2)C1=O	?	?	0%	16µM*!
C=CCNC(=O)c1ccc(-c2cccc([N+](=O)[O-])c2)o1	-10%	9%	0%	-1%
COc1cccc(NC(=S)NC(=O)c2cccnc2)c1	.	20µM*	-1%	-94%
COc1cccc([C@@H]2Oc3ccc(Br)cc3[C@H](O)[C@H]2O)c1	.	-5%	.	-4%
O=C(CCc1ccccc1)NC(=S)Nc1cc(C(F)(F)F)ccc1N1CCOCC1	?	7.1µM*	-1%	?
O=c1cc(O)c(Cl)c[nH]1	.	-2%	.	10%
COc1cc(NC(C)=O)c2ncccc2c1[N+](=O)[O-]	15%	4µM*	0%	?
Oc1[nH]c2ccccc2c1N=NC(=S)NCC1CCCO1 (stereo not given)	-26%	-13%	0%	-10%
Cc1ccc(NC(=O)/C(Cl)=C/c2ccccc2)cc1C	-6%	10µM*	-1%	?
CCn1c(SCC(=O)N/N=C/C=C/c2ccco2)nc2ccccc21	-22%	?	?	16µM*
CC(C)OCCCn1c(=S)[nH]c2ncccc2c1=O	-13%[46.1 µM]	8.9µM*	0%	?
